Calls of active or inactive are those of the source. Rule for the calls: active = hit-call score of the fitted dose curve at least 0.9, where 1 is the maximum; inactive = score below 0.9.
Assays:
[1] = read-out: Human Leukocyte Antigen - DR isotype (HLADR), HLA-DRA (gene 3122); assay: BSK_BE3C_HLADR: BioMAP Diversity Plus: BE3C Assay for Human Leukocyte Antigen - DR isotype (HLADR) Biomarker Activity (AID 2283032); conditions: primary human bronchial epithelial cells; actives raise or lower the signal
Outline: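 BioMAP BE3C format: human bronchial epithelium, 24 h compound treatment, ELISA detection of HLA-DR, with bidirectional analysis relative to DMSO.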

[2] = read-out: Vascular cell adhesion molecule 1 (VCAM1), VCAM1 (gene 7412); assay: BSK_4H_VCAM1: BioMAP Diversity Plus: 4H Assay for Vascular cell adhesion molecule 1 (VCAM1) Biomarker Activity (AID 2283033); conditions: primary human endothelial cells (HUVEC); actives raise or lower the signal
Outline: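 In this human endothelial (HUVEC) system, biomarker ELISA was run 24 h after compound addition, and total protein in parallel wells was assessed by SRB at 560 nm; DMSO served as negative control.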

[3] = read-out: Interferon-gamma inducible Protein 10 (IP10), CXCL10 (gene 3627); assay: BSK_BE3C_IP10: BioMAP Diversity Plus: BE3C Assay for Interferon-gamma inducible Protein 10 (IP10) Biomarker Activity (AID 2283034); conditions: primary human bronchial epithelial cells; actives raise or lower the signal
Outline: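 BE3C cells (human bronchial epithelial, primary); 24 h exposure; ELISA for IP-10; DMSO-referenced bidirectional fit.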

[4] = read-out: Monokine induced gamma interferon (MIG), CXCL9 (gene 4283); assay: BSK_BE3C_MIG: BioMAP Diversity Plus: BE3C Assay for Monokine induced gamma interferon (MIG) Biomarker Activity (AID 2283035); conditions: primary human bronchial epithelial cells; actives raise or lower the signal
Outline: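 ELISA quantified MIG after 24 h exposure of primary bronchial epithelial cultures, analysed in both directions relative to DMSO. Cytotoxicity tracked in parallel cultures by sulforhodamine B staining.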

[5] = read-out: Transforming growth factor beta 1 (TGFb1), TGFB1 (gene 7040); assay: BSK_BE3C_TGFb1: BioMAP Diversity Plus: BE3C Assay for Transforming growth factor beta 1 (TGFb1) Biomarker Activity (AID 2283036); conditions: primary human bronchial epithelial cells; actives raise or lower the signal
Outline: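 TGF-b1 measured via ELISA, 24 h after chemical dosing of human bronchial epithelial cells (BE3C). Overt cytotoxicity assessed in parallel by SRB (0.1%, TCA-fixed, 560 nm); analysis bidirectional relative to DMSO.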

[6] = read-out: Plasminogen activator inhibitor-1 (PAI1), SERPINE1 (gene 5054); assay: BSK_BE3C_PAI1: BioMAP Diversity Plus: BE3C Assay for Plasminogen activator inhibitor-1 (PAI1) Biomarker Activity (AID 2283037); conditions: primary human bronchial epithelial cells; actives raise or lower the signal
Outline: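 In this multiplexed primary-cell system, bronchial epithelial cells receive test chemical and are sampled at 24 h. PAI-1 is read by ELISA, with DMSO serving as negative control for bidirectional fitting.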

[7] = read-out: urokinase plasminogen activator (uPA), PLAU (gene 5328); assay: BSK_BE3C_uPA: BioMAP Diversity Plus: BE3C Assay for urokinase plasminogen activator (uPA) Biomarker Activity (AID 2283038); conditions: primary human bronchial epithelial cells; actives raise or lower the signal
Outline: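 Bronchial epithelial cells (human, primary); chemical 24 h; uPA by ELISA; bidirectional fit vs DMSO. SRB (0.1%, after 10% TCA fixation, 560 nm) in parallel cultures for cytotoxicity.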

[8] = read-out: Urokinase-type plasminogen activator receptor (uPAR), PLAUR (gene 5329); assay: BSK_BE3C_uPAR: BioMAP Diversity Plus: BE3C Assay for Urokinase-type plasminogen activator receptor (uPAR) Biomarker Activity (AID 2283039); conditions: primary human bronchial epithelial cells; actives raise or lower the signal
Outline: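 Chemically treated human bronchial epithelial cells (lung primary) are assayed for uPAR by ELISA after 24 h, with data fitted in both directions using DMSO as negative control.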

[9] = read-out: Interleukin-6 (IL6), IL6 (gene 3569); assay: BSK_CASM3C_IL6: BioMAP Diversity Plus: CASM3C Assay for Interleukin-6 (IL6) Biomarker Activity for (AID 2283040); conditions: primary human coronary artery smooth muscle cells; actives raise or lower the signal
[10] = read-out: Tissue plasminogen activator (tPA), PLAT (gene 5327); assay: BSK_BE3C_tPA: BioMAP Diversity Plus: BE3C Assay for Tissue plasminogen activator (tPA) Biomarker Activity (AID 2283041); conditions: primary human bronchial epithelial cells; actives raise or lower the signal
Outline: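 Using human lung primary bronchial epithelial cells, tPA was measured by ELISA 24 h after dosing; data fitted relative to DMSO.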

[11] = read-out: Interleukin-8 (IL8), CXCL8 (gene 3576); assay: BSK_CASM3C_IL8: BioMAP Diversity Plus: CASM3C Assay for Interleukin-8 (IL8) Biomarker Activity (AID 2283042); conditions: primary human coronary artery smooth muscle cells; actives raise or lower the signal;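 note: IL-8 protein level quantified by ELISA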
[12] = read-out: Human Leukocyte Antigen - DR isotype (HLADR), HLA-DRA (gene 3122); assay: BSK_CASM3C_HLADR: BioMAP Diversity Plus: CASM3C Assay for Human Leukocyte Antigen - DR isotype (HLADR) Biomarker Activity (AID 2283043); conditions: primary human coronary artery smooth muscle cells; actives raise or lower the signal;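 note: cell-surface HLA-DR protein level quantified by ELISA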
[13] = read-out: Macrophage colony-stimulating factor (MCSF), CSF1 (gene 1435); assay: BSK_CASM3C_MCSF: BioMAP Diversity Plus: CASM3C Assay for Macrophage colony-stimulating factor (MCSF) Biomarker Activity (AID 2283044); conditions: primary human coronary artery smooth muscle cells; actives raise or lower the signal;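 note: M-CSF protein amount quantified by ELISA after 24 h exposure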
[14] = read-out: Low-density lipoprotein receptor (LDLR), LDLR (gene 3949); assay: BSK_CASM3C_LDLR: BioMAP Diversity Plus: CASM3C Assay for Low-density lipoprotein receptor (LDLR) Biomarker Activity (AID 2283045); conditions: primary human coronary artery smooth muscle cells; actives raise or lower the signal;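 note: LDLR protein level on the cell surface quantified by ELISA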
[15] = read-out: Monocyte Chemoattractant Protein-1 (MCP1), CCL2 (gene 6347); assay: BSK_CASM3C_MCP1: BioMAP Diversity Plus: CASM3C Assay for Monocyte Chemoattractant Protein-1 (MCP1) Biomarker Activity (AID 2283046); conditions: primary human coronary artery smooth muscle cells; actives raise or lower the signal;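 note: MCP-1 level quantified by ELISA 24 h after dosing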
[16] = BSK_CASM3C_Proliferation: Cell Proliferation Assessment in the BioMAP Diversity Plus: CASM3C Assay (AID 2283047); conditions: primary human coronary artery smooth muscle cells;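 note: sulforhodamine B total protein stain as relative cell number at 560 nm; sub-confluent cells exposed 48 h before staining; fitted both ways against DMSO so gain or loss of cell number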
[17] = read-out: Monokine induced gamma interferon (MIG), CXCL9 (gene 4283); assay: BSK_CASM3C_MIG: BioMAP Diversity Plus: CASM3C Assay for Monokine induced gamma interferon (MIG) Biomarker Activity (AID 2283048); conditions: primary human coronary artery smooth muscle cells; actives raise or lower the signal;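 note: MIG protein level measured by ELISA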
[18] = read-out: serum amyloid A (SAA), SAA1 (gene 6288); assay: BSK_CASM3C_SAA: BioMAP Diversity Plus: CASM3C Assay for serum amyloid A (SAA) Biomarker Activity (AID 2283049); conditions: primary human coronary artery smooth muscle cells; actives raise or lower the signal;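 note: SAA protein level quantified by ELISA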
[19] = BSK_CASM3C_SRB: Viability Assessment in the BioMAP Diversity Plus: CASM3C Assay (AID 2283050); conditions: primary human coronary artery smooth muscle cells;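 note: total protein by SRB staining as cytotoxicity measure in parallel cultures; cells exposed to compound for 24 h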
[20] = read-out: Thrombomodulin, THBD (gene 7056); assay: BSK_CASM3C_Thrombomodulin: BioMAP Diversity Plus: CASM3C Assay for Thrombomodulin Biomarker Activity (AID 2283051); conditions: primary human coronary artery smooth muscle cells; actives raise or lower the signal;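 note: thrombomodulin protein level measured by ELISA 24 h after dosing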

Measured: AC50

N#Cc1cccnc1
inactive: all assays above

c1ccc2sc(SNC3CCCCC3)nc2c1
not listed: [10]
inactive: all other assays above

CC(C)O.CC(C)O.OCCN(CCO)CCO.OCCN(CCO)CCO.[Ti]
inactive: all assays above

Oc1ccc(Cc2ccc(O)cc2)cc1
inactive: all assays above

C=CC(Cl)CCl (centres undefined)
active: [15] 0.0777 µM
not listed: [10]
inactive: all other assays above

CC(C)(COCC1CO1)COCC1CO1 (centres undefined)
inactive: all assays above

O=C1C=CC(=O)c2ccccc21
active: [1] 3.32 µM | [2] 1.95 µM | [3] 2.01 µM | [4] 6.51 µM | [5] 2.26 µM | [6] 3.25 µM | [7] 4.36 µM | [8] 4.59 µM | [9] 9.25 µM | [11] 20 µM | [12] 2.45 µM | [13] 5.16 µM | [14] 10.8 µM | [15] 8.9 µM | [16] 0.474 µM | [17] 30.1 µM | [18] 3.37 µM | [19] 8.33 µM | [20] 34.1 µM

CCOP(=S)(OCC)SCS(=O)(=O)C(C)(C)C
inactive: all assays above

C[C@]12CC[C@@H](O)C[C@@H]1CC[C@@H]1[C@@H]2CC[C@]2(C)C(=O)CC[C@@H]12
active: [14] 29 µM
inactive: all other assays above

Cc1cc(Cl)ccc1N
active: [6] 3.97 µM
not listed: [10]
inactive: all other assays above

O=C(Cc1ccccc1)OCCc1ccccc1
not listed: [5] | [10]
inactive: all other assays above

[Cl][Sn]([c]1ccccc1)([c]1ccccc1)[c]1ccccc1
inactive: [5]
active: [1] 0.0934 µM | [2] 0.0783 µM | [3] 0.0935 µM | [4] 0.209 µM | [6] 0.992 µM | [7] 0.27 µM | [8] 0.27 µM | [9] 0.726 µM | [11] 0.499 µM | [12] 0.261 µM | [13] 0.718 µM | [14] 0.343 µM | [15] 0.599 µM | [16] 0.134 µM | [17] 0.524 µM | [18] 0.522 µM | [19] 0.688 µM | [20] 1.07 µM

CCOP(=O)(OCC)SCCSCC
not listed: [10]
inactive: all other assays above

Cc1ccccc1OP(=O)(Oc1ccccc1C)Oc1ccccc1C
active: [1] 20 µM | [2] 7.84 µM | [3] 13.3 µM | [5] 11.4 µM | [6] 11 µM | [9] 8.58 µM | [12] 32.9 µM | [13] 29.4 µM | [15] 24.3 µM | [16] 24.3 µM | [19] 30.1 µM
inactive: [4] | [7] | [8] | [11] | [14] | [17] | [18] | [20]

Oc1c(Br)cc(Br)cc1Br
active: [1] 12.6 µM | [2] 20 µM | [3] 20 µM | [8] 20 µM
not listed: [10]
inactive: all other assays above

CC(C)=CC1C(C(=O)OCc2cccc(Oc3ccccc3)c2)C1(C)C (centres undefined)
active: [12] 20 µM | [20] 10.4 µM
not listed: [10]
inactive: all other assays above

CCCCCCCCCCCCc1cccc(S(=O)(=O)O)c1
active: [1] 17.6 µM | [3] 13 µM | [4] 30.1 µM | [5] 5.79 µM | [6] 23.7 µM | [7] 28.4 µM | [8] 29.1 µM
not listed: [10]
inactive: all other assays above

Clc1cccc(Cl)c1
not listed: [10]
inactive: all other assays above

Oc1cc(Cl)c(Cl)cc1Cl
active: [3] 32.2 µM | [7] 26.2 µM | [10] 12.9 µM | [16] 30.8 µM
not listed: [6] | [20]
inactive: all other assays above

Oc1c(Cl)cc(Cl)cc1Cl
not listed: [10]
inactive: all other assays above

Cc1ccccc1OP(=O)(Oc1ccccc1)Oc1ccccc1
active: [1] 11.5 µM | [2] 26.1 µM | [19] 8.32 µM
not listed: [10]
inactive: all other assays above

CCCCOC(=O)COC(=O)c1ccccc1C(=O)OCCCC
not listed: [5]
inactive: all other assays above

COc1ccccc1N
not listed: [10]
inactive: all other assays above

Clc1cccc(Cl)c1Cl
not listed: [10]
inactive: all other assays above

O=S(=O)(C(Cl)(Cl)Cl)C(Cl)(Cl)Cl
active: [1] 3.17 µM | [2] 1.43 µM | [3] 2.86 µM | [4] 7.75 µM | [5] 9.08 µM | [6] 3.87 µM | [7] 5.31 µM | [8] 7.21 µM | [9] 1.61 µM | [11] 1.69 µM | [12] 1.31 µM | [13] 2.2 µM | [15] 2.28 µM | [16] 0.528 µM | [17] 3.13 µM | [18] 0.877 µM | [19] 1.54 µM
inactive: [14] | [20]
